Assay results published in PubChem BioAssay.
Entries with a potency or affinity are not part of this list. Records with an inconclusive call do not appear. Active and inactive are the calls of the source.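 The calls were made as follows, unless noted: active = falling signal with fitted half-maximal potency no higher than twice the top valid tested dose; inconclusive = poor fit quality, or flat fit spanning -70% to -30%; inactive = potency over limit, rising signal, or flat fit inside 30%.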

Key:
[1] = Cryptococcus neoformans growth inhibition, dose response, Alamar Blue, cherry-picks (AID 686998)
[2] = inducers of Cryptococcus neoformans cell lysis, dose response, AK release luminescence, cherry-picks (AID 687000;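 active = fitted dose curve reaches 40% lysis signal rise at or below the highest valid concentration tested for that sample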;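 also: luminescent detection of adenylate kinase leaking from lysed yeast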)
[3] = HepG2 cell cytotoxicity, dose response, cytotoxicity control, cherry-picks, set 2 (AID 687002;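 active = a dose-response fit showing signal loss, with half-maximal concentration no higher than twice the top tested dose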)
[4] = HeLa cell cytotoxicity, dose response, cytotoxicity control, ATP luminescence, cherry-pick samples (AID 687004;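 active = a fitted half-maximal concentration no higher than twice the top valid tested dose, with signal falling as cells die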)

Measured: outcome

COCC#Cc1cnc2c(c1)C(=O)N([C@H](C)CO)C[C@@H](C)[C@@H](CN(C)C(=O)Nc1ccc(OC)cc1)O2
inactive: all assays above

O=C(CSc1ncnc2c1cnn2-c1ccccc1)NC1CCS(=O)(=O)C1 (stereo not given)
inactive: all assays above

Cc1ccc(S(=O)(=O)Nc2ccc3c(c2)C(=O)N([C@@H](C)CO)C[C@H](C)[C@H](CN(C)C(=O)Nc2ccc(C(F)(F)F)cc2)O3)cc1
inactive: all assays above

CC1(C(=O)Nc2ccc3ccccc3c2)CCC(=O)N1C1CC1 (stereo not given)
inactive: all assays above

COc1ccc(C#Cc2ccc3c(c2)O[C@H](CN(C)C(=O)Nc2cccc(OC)c2)[C@H](C)CN([C@@H](C)CO)S3(=O)=O)cc1
inactive: all assays above

O=C(C[C@@H]1CC[C@H]2[C@@H](COC[C@H](O)CN2Cc2ccccc2F)O1)NC1CCC1
inactive: all assays above

C[C@H]1CN([C@@H](C)CO)C(=O)c2cc(NC(=O)Nc3ccc4c(c3)OCO4)ccc2O[C@@H]1CN(C)CC1CCCCC1
inactive: all assays above

C[C@H](O)C#Cc1ccc2c(c1)O[C@H](CN(C)C(=O)C1CCCCC1)[C@H](C)CN([C@@H](C)CO)S2(=O)=O
inactive: all assays above

C[C@H](CO)N1C[C@H](C)[C@@H](CN(C)C(=O)C2CCOCC2)Oc2ncc(C#CCc3ccccc3)cc2C1=O
inactive: all assays above

Cc1cccc(C)c1NC(=O)C(CCc1ccccc1)N1CCN(C)CC1 (stereo not given)
inactive: all assays above

CO[C@@H]1CN(C)C(=O)c2cc(NS(=O)(=O)c3ccc(C)cc3)ccc2OC[C@@H](C)N(C)C[C@@H]1C
inactive: all assays above

COc1ccc(S(=O)(=O)Nc2ccc3c(c2)C(=O)N([C@@H](C)CO)C[C@H](C)[C@@H](CN(C)C)OCCCC[C@H](C)O3)cc1
inactive: all assays above

CN1CCc2c(sc(N)c2C(=O)c2ccc(Cl)cc2)C1
inactive: all assays above

C[C@@H]1CN([C@@H](C)CO)C(=O)c2cc(NC(=O)Nc3ccc(F)cc3)ccc2O[C@@H](C)CCCCO[C@H]1CN(C)S(=O)(=O)c1ccccc1
inactive: all assays above

COc1ccccc1CNC(=O)C[C@@H]1CC[C@@H]2[C@H](COC[C@@H](O)CN2Cc2ccccc2)O1
inactive: all assays above

COc1ccc(NC(=O)Nc2ccc3c(c2)C(=O)N([C@H](C)CO)C[C@@H](C)[C@@H](CN(C)S(=O)(=O)c2ccc(Cl)cc2)OCCCC[C@H](C)O3)cc1
inactive: all assays above

CC(C)NC(=O)Nc1ccc2c(c1)C(=O)N([C@@H](C)CO)C[C@H](C)[C@@H](CN(C)C(=O)CCC(F)(F)F)OCCCC[C@H](C)O2
inactive: all assays above

CCCC(=O)N1CCCC1(C)C(=O)Nc1cc(C)ccc1C (stereo not given)
inactive: all assays above

C[C@H](CO)N1C[C@H](C)[C@@H](CN(C)Cc2ccncc2)OCCCC[C@H](C)Oc2ccc(NC(=O)NC3CCCCC3)cc2C1=O
inactive: all assays above

C[C@@H](O)C#Cc1ccc([C@@H]2[C@H](CO)N3CCCCN(CC4CC4)C[C@@H]23)cc1
inactive: all assays above

C[C@H](CO)N1C[C@H](C)[C@H](CN(C)C(=O)Nc2cccc3ccccc23)Oc2ccc(NC(=O)Nc3ccccc3)cc2C1=O
inactive: all assays above

O=C(c1cccc(F)c1)N1C[C@@H]2[C@H](c3ccccc31)[C@H](CO)N2Cc1cocn1
inactive: all assays above

Cc1ccc(NC(=O)[C@H](C)NC(=O)C2CCN(C(=O)[C@@H](N)CC(C)C)CC2)cc1
inactive: all assays above

CCC(C)(C(=O)Nc1cccc(C)c1)N1CCC1=O (stereo not given)
inactive: all assays above

C[C@H](CO)N1C[C@H](C)[C@H](CN(C)S(=O)(=O)c2ccccc2)Oc2ccc(NS(=O)(=O)c3ccc(F)cc3)cc2C1=O
inactive: all assays above

O=C(C[C@H]1C[C@@H]2c3cc(NC(=O)c4cccnc4)ccc3O[C@@H]2[C@@H](CO)O1)NCCc1ccccc1
inactive: all assays above

O=C(C[C@@H]1CC[C@@H]2[C@H](COC[C@H](O)CN2Cc2cccc(C(F)(F)F)c2)O1)NCc1ccccc1
inactive: all assays above

CC(C)NC(=O)N(C)C[C@@H]1OCCCC[C@@H](C)Oc2ccc(NC(=O)c3ccccc3)cc2C(=O)N([C@H](C)CO)C[C@H]1C
inactive: all assays above

C[C@H]1CN([C@@H](C)CO)C(=O)c2cc(-c3cncnc3)cnc2O[C@H]1CN(C)C(=O)c1ccccc1F
inactive: all assays above

CCC(=O)N[C@@H]1C=C[C@H](CC(=O)NCC2CCCCC2)O[C@H]1CO
inactive: all assays above

COc1cccc(S(=O)(=O)N2C[C@@H](O)COC[C@H]3O[C@H](CC(=O)N4CCN(C)CC4)CC[C@@H]32)c1
inactive: all assays above

CC(=O)c1cccc(NC(=S)NC2CCCCC2)c1
inactive: all assays above

COc1ccc(C2CC(c3cccs3)=NN2C(=O)c2ccc(Br)o2)cc1 (stereo not given)
inactive: all assays above

O=C(Nc1cccc(F)c1)N[C@H]1CC[C@H](CCNS(=O)(=O)c2cccc(Cl)c2)O[C@@H]1CO
inactive: all assays above

C[C@@H]1CN([C@@H](C)CO)C(=O)c2cccc(NC(=O)c3ccncc3)c2O[C@H]1CN(C)C(=O)Nc1ccccc1
inactive: all assays above

C[C@@H]1CN([C@@H](C)CO)C(=O)c2cc(NS(=O)(=O)c3ccccc3)ccc2O[C@H]1CN(C)C(=O)NC1CCCCC1
inactive: all assays above

Cc1ccc(NC(=O)[C@H](C)NC(=O)C2CCN(C(=O)[C@@H](N)C(C)C)CC2)cc1
inactive: all assays above

O=C(C[C@@H]1C=C[C@@H](NC(=O)C2CCC2)[C@H](CO)O1)NC1CCC1
inactive: all assays above

COc1ccc(CN(C)C[C@@H]2Oc3ccc(NC(=O)Nc4ccc(F)cc4)cc3CC(=O)N([C@H](C)CO)C[C@H]2C)cc1
inactive: all assays above

Cc1noc(C)c1S(=O)(=O)Nc1ccc2c(c1)C(=O)N([C@H](C)CO)C[C@H](C)[C@H](CN(C)Cc1ccncc1)O2
inactive: all assays above

C/C=C/c1ccc2c(c1)O[C@H](CN(C)S(=O)(=O)c1ccccc1)[C@H](C)CN([C@@H](C)CO)S2(=O)=O
inactive: all assays above

CC(=O)NNC(=O)CSc1nnc(-c2ccccc2)c(-c2ccccc2)n1
inactive: all assays above

C[C@H](CO)N1C[C@H](C)[C@@H](CN(C)C(=O)Nc2ccc(F)cc2)Oc2c(NS(=O)(=O)c3ccccc3)cccc2C1=O
inactive: all assays above

CC(C)(C)SCCNC(=O)CN(c1ccc(F)cc1)S(=O)(=O)c1ccccc1
inactive: all assays above

COc1ccc(S(=O)(=O)N[C@@H]2C=C[C@@H](CC(=O)N3CCC(Cc4ccccc4)CC3)O[C@H]2CO)cc1
inactive: all assays above

CCCN(C)C[C@@H]1OCCCC[C@H](C)Oc2ccc(NS(=O)(=O)c3ccc(C)cc3)cc2C(=O)N([C@H](C)CO)C[C@@H]1C
inactive: all assays above

CCS(=O)(=O)N1CCCCN2[C@H](CO)[C@@H](c3ccc(-c4ccc(C#N)cc4)cc3)[C@@H]2C1
inactive: all assays above

COC(=O)N(C)C[C@H]1OCc2cn(nn2)CCCC(=O)N([C@H](C)CO)C[C@@H]1C
inactive: all assays above

COc1cccc(C2CC(c3cccs3)=NN2C(=O)c2ccco2)c1O (stereo not given)
inactive: all assays above

COc1ccc(-c2cnc3c(c2)C(=O)N([C@H](C)CO)C[C@H](C)[C@H](CN(C)Cc2ccc(F)cc2)O3)cc1
inactive: all assays above

CCC(C)(C(=O)NC1CCCCC1)N(C(=O)C1CCC(=O)N1)c1ccccc1 (stereo not given)
inactive: all assays above

C[C@@H]1CN([C@@H](C)CO)C(=O)c2cc(C3=CCCCC3)cnc2O[C@H]1CN(C)C(=O)Cc1cccnc1
inactive: all assays above

CC(C)NC(=O)Nc1cccc2c1O[C@@H](CN(C)C(=O)Nc1ccccc1)[C@@H](C)CN([C@@H](C)CO)C2=O
inactive: all assays above

Cc1ccc(C2=NN(C(=O)c3ccc(Br)o3)C(c3ccc(C)cc3)C2)cc1 (stereo not given)
inactive: all assays above

C[C@H]1CN([C@@H](C)CO)C(=O)Cc2cc(NS(=O)(=O)c3ccc(F)cc3)ccc2O[C@H]1CN(C)S(=O)(=O)c1ccc(F)cc1
inactive: all assays above
